The panel holds about 83,000 compounds, 20% with a hit somewhere; the sample as a whole holds those more often.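 In brief: 96-well plates, 48 h treatment, single concentration, percent growth endpoint.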 Values without a mark were called inactive. Active and inactive are the calls of the source. How the source made its calls: active means growth percent below 10; inactive means the rest.
Key:
Test in all cases: NCI-60 one-dose screen, 48 h (100 = growth as untreated, 0 = no growth, -100 = all killed)
Conditions in all cases: 10 µM
T-47D breast = test system: T-47D breast
BT-549 breast = test system: BT-549 breast
MDA-MB-435 melanoma = test system: MDA-MB-435 melanoma
SW-620 colon = test system: SW-620 colon
MCF7 breast = test system: MCF7 breast
HCT-116 colon = test system: HCT-116 colon
HCC-2998 colon = test system: HCC-2998 colon
KM12 colon = test system: KM12 colon

| SMILES | growth (T-47D breast) | growth (BT-549 breast) | growth (MDA-MB-435 melanoma) | growth (SW-620 colon) | growth (MCF7 breast) | growth (HCT-116 colon) | growth (HCC-2998 colon) | growth (KM12 colon) |
| --- | --- | --- | --- | --- | --- | --- | --- | --- |
| COc1cc(Cn2c(-c3ccccc3)cc3c2-c2oncc2CC3)cc(OC)c1 | 45.8% | 8.36% (active) | -39.5% (active) | 23.8% | 14.1% | 6.79% (active) | 17.4% | 10.2% |
| Clc1cc(Cl)c(OCCCCCCN2CCNCC2)c(Cl)c1 | 39.8% | 70.4% | 10.5% | -44% (active) | -24.5% (active) | 12% | -34% (active) | 21.3% |
| C#Cc1ccc(-n2c(/C=C/c3cc(OC)c(OC)c(OC)c3)nc3ncccc3c2=O)cc1 | 58.9% | 59.7% | -9.47% (active) | 49.1% | 25% | 54.2% | 91% |  |
| Cc1ccc(NS(=O)(=O)c2ccccc2)c(NS(=O)(=O)c2ccccc2)c1 | 101% | 104% | 106% | 95.1% | 104% | 93.7% | 106% | 103% |
| COc1cc2nc(Sc3sc(N)nc3C)n(-c3ccc(Oc4ccccc4)cc3)c(=O)c2cc1OC | 77.3% | 71.3% | 93.3% | 81.2% | 74.4% | 47.4% | 80.4% | 93.5% |
| COc1ccc(C2=Cc3ccc(OC(C)=O)cc3OC2)cc1 | 87.3% | 97.5% | 91.9% | 101% | 101% | 104% | 95% | 88.9% |
| CN1/C(=C\C(I)C(I)C2=[N+](C)c3ccccc3C2(C)C)C(C)(C)c2ccccc21 (stereo unspecified) | -0.299% (active) | 13.3% | 11.8% | 16.1% | 4.83% (active) | 9.19% (active) | 12.6% | 13.2% |
| Cn1c([N+](=O)[O-])cnc1/C=C1\Oc2ccc(Br)cc2C1=O | 65.9% | -41% (active) | -65.8% (active) | -65.3% (active) | 3.52% (active) | -27.1% (active) | -51.7% (active) | -45.8% (active) |
| COc1cc(C(=O)n2nc(N)c3c(C)cc(C)nc32)cc(OC)c1OC | 98.5% | 79.7% | -12.7% (active) | 31.5% | 45.3% | 70.2% | 95.6% |  |
| C=C1C(=O)O[C@H]2[C@H]1CC/C(COC(=O)OCCCCCOC(=O)OC/C1=C/CC[C@@]3(C)O[C@H]3[C@H]3OC(=O)C(=C)[C@@H]3CC1)=C\CC[C@@]1(C)O[C@@H]21 | -45% (active) | -72.7% (active) | -13% (active) | -54.3% (active) | -75.8% (active) | -95.9% (active) | -60.8% (active) | 5.59% (active) |
| COc1cc(-c2nc3ccc(C)cc3[nH]2)ccc1OCc1nnc(-c2ccc(CC(C)C)cc2)o1 | 77.2% | 101% | 99.6% | 106% | 79.8% | 97.1% | 115% | 97.5% |
| O=C(NNc1nc(N2CCCC2)nc(N2CCCC2)n1)c1ccccc1 | 97.6% | 112% | 117% | 104% | 96.2% | 109% | 106% | 104% |
| O=C(NCCCl)c1cc(Cl)cc(Cl)c1 | 93.6% | 105% | 99.9% | 112% | 96.2% | 110% | 102% | 107% |
| COc1ccc(-c2nc(-c3nc4ccc(C)cc4[nH]3)c3ccccn23)cc1 | 19.3% | 68.1% | 62.9% | 61.2% | 35% | 41.1% | 36.4% |  |
| CCCCCC(=O)N1c2ccccc2NC2=C(C(=O)CC(c3ccc(OC)c(OC)c3)C2)C1c1ccc(C(F)(F)F)cc1 (stereo unspecified) | 36.9% | 75.9% | 62.4% | 68.8% | 50.2% | 39.3% | 81.2% |  |
| COc1ccc(-c2nc(NC(=O)CS(=O)(=O)c3ccc(F)cc3)sc2C)cc1 | 33.2% | 66.3% | 75% | 50.9% | 57.9% | 44.7% | 47.4% |  |
| CC1(C)CNC(=O)N1 | 99.2% | 103% | 102% | 102% | 94.5% | 91.6% | 95.7% | 104% |

— PubChem BioAssay (NCI)
